Experimental findings from PubChem BioAssay (Tox21) are described below.

The nature of assay [1]: cAMP Responsive Elements (CRE) small molecule antagonists, cell-based qHTS assay: qHTS cell viability counter screen (AID 2060913). Further: nearly all actives have a fitted effect of over 40% in size. A digest of the protocol: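 Cytotoxicity counter screen multiplexed with the CRE-bla antagonist read: HEK293T cells in DMEM with dialyzed FBS and 25 mM HEPES were treated 3 hrs under 0.25 uM final NKH477, then viability measured by CellTiter-Glo luminescence.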
In general terms: qHTS replaces the single test concentration by a dilution series.

Assay [2] can be described thus: cAMP Responsive Elements (CRE) small molecule agonists, cell-based qHTS assay: qHTS cell viability counter screen (AID 2060914). Further: nearly all actives have a fitted effect of over 50% in size. A digest of the protocol: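 CRE-bla HEK293T cells in 10% dialyzed FBS medium were exposed to compounds for 3 h at 37C after 18 h plating. CellTiter-Glo was then added in the same wells, and luminescence was read after 30 min at room temperature.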

Records with an inconclusive call do not appear. Entries that show only a call come without a potency. The source made the active and inactive calls. The call rests on the fitted dose curve; in most records, active means well fitted cell-killing curve with a large enough effect in the repeat runs; inconclusive means weak or mixed curves, or effect the other way; inactive means flat fitted curve, though single readings scatter.

Regarding `CN(C)c1ccc(CCO)cc1`, the Potency result in assay [1] and in assay [2] was “inactive” in each case.
Turning to `C=CC(=O)OCCOC(=O)C=C`, the Potency entry in assay [1] and in assay [2] was “inactive” in each case.
Consider `CCc1nn(CCCN2CCN(c3cccc(Cl)c3)CC2)c(=O)n1CCOc1ccccc1`, for which the Potency result in assay [1] and in assay [2] was “inactive” throughout.
For the molecule `O=S(=O)(O)c1cc(Cl)c(Cl)cc1Cl`, the Potency result in assay [1] and in assay [2] was “inactive” each time.
As for `O=C(Nc1ccccc1SSc1ccccc1NC(=O)c1ccccc1)c1ccccc1`, the Potency entry in assay [1] and in assay [2] was “inactive” throughout.
Regarding `CCCCCCCCCCCC(=O)N(CC)CC`, the Potency entry in assay [1] and in assay [2] was “inactive” in each case.
As to `CCOC(=O)/C=C/C(=O)O`, the Potency result in assay [1] and in assay [2] was “inactive” in each case.
`O=c1cc(-c2ccccc2)oc2ccccc12`: the Potency result in assay [1] and in assay [2] was “inactive” each time.
In the case of `C[C@]12C=CC(=O)C=C1CC[C@H]1[C@@H]3C[C@@H](O)[C@](O)(C(=O)CO)[C@@]3(C)C[C@H](O)[C@@]12F`, the Potency entry in assay [1] and in assay [2] was “inactive” each time.
Take `CCCCCCCCCCC=CC1CC(=O)OC1=O` (stereo unspecified): the Potency entry in assay [1] and in assay [2] was “inactive” each time.
For `CCCCCC1Nc2cc(C(F)(F)F)c(S(N)(=O)=O)cc2S(=O)(=O)N1` (stereo unspecified), the Potency result in assay [1] and in assay [2] was “inactive” throughout.
For the molecule `CC1=Nc2ccc3ccccc3c2C1(C)C`, the Potency result in assay [1] and in assay [2] was “inactive” in each case.
Take `CCCn1cc[n+](C)c1C`: the Potency entry in assay [1] and in assay [2] was “inactive” each time.
As for `O=C(/C=C/c1ccc(O)c(O)c1)O[C@@H]1C[C@@](OC(=O)/C=C/c2ccc(O)c(O)c2)(C(=O)O)C[C@@H](O)[C@@H]1O`, the Potency result in assay [1] and in assay [2] was “inactive” each time.
Turning to `NC(=O)c1cn(Cc2c(F)cccc2F)nn1`, the Potency result in assay [1] and in assay [2] was “inactive” each time.
For `Cc1cccc2sc(N)nc12`, the Potency result in assay [1] and in assay [2] was “inactive” throughout.
In the case of `CCCCCCCCCCC(=O)O`, the Potency entry in assay [1] and in assay [2] was “inactive” throughout.
Turning to `O=S(=O)(Oc1ccc(Cl)cc1)c1ccccc1`, the Potency entry in assay [1] and in assay [2] was “inactive” each time.
